# For some of these results: Results with a measured potency or affinity are listed apart.
# Tests used:
# Design in all cases: scale not given: direction of the effect not stated beside the values
# [1] = biological target: Protein translocase subunit SecA (Escherichia coli (strain K12)) (UniProt P10408); test: Assay to Identify E. coli SecA ATPase Inhibitors; format: functional; settings: 30 µM
# [2] = biological target: T1, Ubiquitin-activating enzyme e1, putative (Leishmania donovani (strain BPK282A1)) (UniProt E9BSI1); test: Leishmania donovani Ubiquitin Activating Enzyme (LdE1); format: functional; settings: 30 µM
# T1 sequence (whole entry): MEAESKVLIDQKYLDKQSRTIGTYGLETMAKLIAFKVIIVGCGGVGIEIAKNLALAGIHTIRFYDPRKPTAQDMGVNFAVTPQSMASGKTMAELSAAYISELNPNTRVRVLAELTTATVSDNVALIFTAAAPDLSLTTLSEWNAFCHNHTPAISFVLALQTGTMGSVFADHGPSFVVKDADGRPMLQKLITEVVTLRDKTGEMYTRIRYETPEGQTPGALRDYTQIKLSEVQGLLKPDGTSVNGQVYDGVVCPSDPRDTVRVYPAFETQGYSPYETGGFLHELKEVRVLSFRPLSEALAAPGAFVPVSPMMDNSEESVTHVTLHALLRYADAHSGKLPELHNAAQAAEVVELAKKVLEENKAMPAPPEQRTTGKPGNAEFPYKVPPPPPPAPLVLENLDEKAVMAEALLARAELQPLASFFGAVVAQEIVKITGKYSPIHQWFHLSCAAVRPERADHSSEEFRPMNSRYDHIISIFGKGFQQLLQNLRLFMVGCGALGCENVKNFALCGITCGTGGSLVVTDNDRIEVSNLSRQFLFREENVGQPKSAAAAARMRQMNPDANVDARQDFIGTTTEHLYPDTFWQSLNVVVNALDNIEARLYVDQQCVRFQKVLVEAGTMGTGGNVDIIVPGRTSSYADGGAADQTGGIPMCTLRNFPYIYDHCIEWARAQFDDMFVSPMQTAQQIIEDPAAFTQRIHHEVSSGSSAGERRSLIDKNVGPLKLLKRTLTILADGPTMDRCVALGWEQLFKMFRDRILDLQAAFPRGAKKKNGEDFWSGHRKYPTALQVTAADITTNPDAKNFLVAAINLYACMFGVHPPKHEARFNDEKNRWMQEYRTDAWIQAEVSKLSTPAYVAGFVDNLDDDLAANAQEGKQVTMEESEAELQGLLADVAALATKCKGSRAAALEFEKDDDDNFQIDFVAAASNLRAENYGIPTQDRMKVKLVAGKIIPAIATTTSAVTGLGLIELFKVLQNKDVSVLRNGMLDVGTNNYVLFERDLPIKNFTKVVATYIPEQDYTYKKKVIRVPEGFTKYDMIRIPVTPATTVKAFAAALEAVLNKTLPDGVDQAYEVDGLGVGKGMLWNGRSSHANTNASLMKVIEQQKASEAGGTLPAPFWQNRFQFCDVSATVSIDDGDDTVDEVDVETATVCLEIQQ
# [3] = biological target: AMP-activated protein kinase, AMPK (Homo sapiens) (UniProt P54646+O43741+P54619+Q9UGJ0+Q9Y478+Q13131+Q9UGI9); test: AMP-dependent Kinase enzyme assay. An in vitro enzyme assay that detects ADP turnover that is directly proportional to AMPK activity. This uses naive AMPK that is activated during the assay with MK-8722; format: functional; settings: 30 µM
# [4] = biological target: Sialic acid-binding Ig-like lectin 9 (Homo sapiens) (UniProt Q9Y336); test: Hs-Siglec9 ALPHAscreen SOP 20170721; settings: 10 µM
# Chain of Sialic acid-binding Ig-like lectin 9 (Homo sapiens) (Q9Y336 whole entry): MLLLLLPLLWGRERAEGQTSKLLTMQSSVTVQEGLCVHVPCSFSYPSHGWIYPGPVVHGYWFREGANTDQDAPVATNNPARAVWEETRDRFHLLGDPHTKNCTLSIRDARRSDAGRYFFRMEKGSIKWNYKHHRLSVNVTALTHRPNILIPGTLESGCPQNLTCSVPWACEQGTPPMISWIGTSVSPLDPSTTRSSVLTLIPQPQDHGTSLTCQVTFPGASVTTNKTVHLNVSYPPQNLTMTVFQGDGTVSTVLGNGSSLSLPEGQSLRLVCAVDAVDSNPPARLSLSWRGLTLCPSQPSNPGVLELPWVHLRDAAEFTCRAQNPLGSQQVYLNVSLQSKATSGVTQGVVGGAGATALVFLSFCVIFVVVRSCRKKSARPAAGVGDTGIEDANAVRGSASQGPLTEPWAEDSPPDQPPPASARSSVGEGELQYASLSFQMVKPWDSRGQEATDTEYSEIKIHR
# Trypanosoma cruzi = test: Trypanosoma cruzi phosphomannomutase and mannose-1-phosphate guanylyltransferase assay; format: functional; settings: 10 µM
# [5] = biological target: T2, Arginase-2, mitochondrial (Homo sapiens) (UniProt P78540); test: in vitro enzyme assay to detect the production of urea directly proportional to the activity of Arginase II; format: functional; settings: 33.3 µM; also: in the data most compounds retested in dose-response had high values
# T2 sequence (whole entry): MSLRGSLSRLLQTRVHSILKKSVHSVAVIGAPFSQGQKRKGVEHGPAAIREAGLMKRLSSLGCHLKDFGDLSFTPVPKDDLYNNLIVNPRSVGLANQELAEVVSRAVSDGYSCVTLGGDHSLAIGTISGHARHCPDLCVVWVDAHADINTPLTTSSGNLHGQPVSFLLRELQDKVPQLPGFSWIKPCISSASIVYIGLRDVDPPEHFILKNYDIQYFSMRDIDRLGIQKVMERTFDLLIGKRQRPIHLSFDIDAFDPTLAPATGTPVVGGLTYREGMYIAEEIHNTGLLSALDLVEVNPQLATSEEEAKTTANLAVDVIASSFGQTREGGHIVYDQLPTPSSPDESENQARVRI
# [6] = biological target: T3, Proteasome subunit beta (Trypanosoma cruzi) (UniProt O96673); test: Trypanosoma cruzi proteasome chymotrypsin-like activity (TcProtChymo) assay.; also: in the data most compounds retested in dose-response had high values; format: functional; settings: 9.37 µM
# T3 sequence (whole entry): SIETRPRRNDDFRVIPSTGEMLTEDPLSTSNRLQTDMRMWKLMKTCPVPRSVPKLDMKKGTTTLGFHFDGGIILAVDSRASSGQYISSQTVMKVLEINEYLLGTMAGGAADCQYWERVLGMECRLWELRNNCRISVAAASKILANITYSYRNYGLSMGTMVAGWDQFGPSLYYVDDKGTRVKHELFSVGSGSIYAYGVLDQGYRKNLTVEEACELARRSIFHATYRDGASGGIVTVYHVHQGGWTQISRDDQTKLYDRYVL
# Homo sapiens = species: Homo sapiens; test: To identify inhibition of the IFN signalling (Jak-Stat) pathway via expression of an eGFP reporter gene under the control of an IFN-stimulated response element (ISRE) containing MxA promoter.; format: functional; settings: 30 µM
# [7] = biological target: T4, Tyrosyl-tRNA synthetase, putative (Trypanosoma cruzi (strain CL Brener)) (UniProt Q4DSP6); test: Trypanosoma cruzi tyrosyl tRNA synthetase (TcYRS) _High Tyrosine SOP; format: functional; settings: 30 µM; also: in the data most compounds retested in dose-response had high values
# T4 sequence (whole entry): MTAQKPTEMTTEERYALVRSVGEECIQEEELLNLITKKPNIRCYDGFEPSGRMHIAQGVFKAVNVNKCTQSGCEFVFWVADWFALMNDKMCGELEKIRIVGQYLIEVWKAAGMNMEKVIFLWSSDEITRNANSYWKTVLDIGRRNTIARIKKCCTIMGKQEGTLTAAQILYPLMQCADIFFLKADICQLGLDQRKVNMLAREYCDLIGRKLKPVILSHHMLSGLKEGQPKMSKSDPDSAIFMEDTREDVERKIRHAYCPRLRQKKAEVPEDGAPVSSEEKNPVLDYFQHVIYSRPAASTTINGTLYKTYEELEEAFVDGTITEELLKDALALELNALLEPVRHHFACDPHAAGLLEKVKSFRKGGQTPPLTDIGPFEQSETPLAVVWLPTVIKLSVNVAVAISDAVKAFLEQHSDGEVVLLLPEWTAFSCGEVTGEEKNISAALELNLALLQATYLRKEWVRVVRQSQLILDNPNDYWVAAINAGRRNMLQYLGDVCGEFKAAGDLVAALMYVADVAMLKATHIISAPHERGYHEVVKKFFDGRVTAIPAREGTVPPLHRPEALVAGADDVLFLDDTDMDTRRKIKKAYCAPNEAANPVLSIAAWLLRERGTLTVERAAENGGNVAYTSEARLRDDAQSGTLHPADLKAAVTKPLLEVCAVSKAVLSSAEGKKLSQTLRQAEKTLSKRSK
# [8] = biological target: T4, Tyrosyl-tRNA synthetase, putative (Trypanosoma cruzi (strain CL Brener)); test: Trypanosoma cruzi tyrosyl tRNA synthetase (TcYRS) SOP; format: functional; settings: 30 µM
# [9] = biological target: Chromo domain-containing protein 1 (Saccharomyces cerevisiae (strain ATCC 204508 / S288c) (Baker's yeast)) (UniProt P32657); test: ScCHD-1 Enzyme Inhibition Assay; format: functional; settings: 30 µM; also: in the data most compounds retested in dose-response had high values
# Chain of Chromo domain-containing protein 1 (Saccharomyces cerevisiae (strain ATCC 204508 / S288c) (Baker's yeast)) (P32657 whole entry, the tested form may be a part): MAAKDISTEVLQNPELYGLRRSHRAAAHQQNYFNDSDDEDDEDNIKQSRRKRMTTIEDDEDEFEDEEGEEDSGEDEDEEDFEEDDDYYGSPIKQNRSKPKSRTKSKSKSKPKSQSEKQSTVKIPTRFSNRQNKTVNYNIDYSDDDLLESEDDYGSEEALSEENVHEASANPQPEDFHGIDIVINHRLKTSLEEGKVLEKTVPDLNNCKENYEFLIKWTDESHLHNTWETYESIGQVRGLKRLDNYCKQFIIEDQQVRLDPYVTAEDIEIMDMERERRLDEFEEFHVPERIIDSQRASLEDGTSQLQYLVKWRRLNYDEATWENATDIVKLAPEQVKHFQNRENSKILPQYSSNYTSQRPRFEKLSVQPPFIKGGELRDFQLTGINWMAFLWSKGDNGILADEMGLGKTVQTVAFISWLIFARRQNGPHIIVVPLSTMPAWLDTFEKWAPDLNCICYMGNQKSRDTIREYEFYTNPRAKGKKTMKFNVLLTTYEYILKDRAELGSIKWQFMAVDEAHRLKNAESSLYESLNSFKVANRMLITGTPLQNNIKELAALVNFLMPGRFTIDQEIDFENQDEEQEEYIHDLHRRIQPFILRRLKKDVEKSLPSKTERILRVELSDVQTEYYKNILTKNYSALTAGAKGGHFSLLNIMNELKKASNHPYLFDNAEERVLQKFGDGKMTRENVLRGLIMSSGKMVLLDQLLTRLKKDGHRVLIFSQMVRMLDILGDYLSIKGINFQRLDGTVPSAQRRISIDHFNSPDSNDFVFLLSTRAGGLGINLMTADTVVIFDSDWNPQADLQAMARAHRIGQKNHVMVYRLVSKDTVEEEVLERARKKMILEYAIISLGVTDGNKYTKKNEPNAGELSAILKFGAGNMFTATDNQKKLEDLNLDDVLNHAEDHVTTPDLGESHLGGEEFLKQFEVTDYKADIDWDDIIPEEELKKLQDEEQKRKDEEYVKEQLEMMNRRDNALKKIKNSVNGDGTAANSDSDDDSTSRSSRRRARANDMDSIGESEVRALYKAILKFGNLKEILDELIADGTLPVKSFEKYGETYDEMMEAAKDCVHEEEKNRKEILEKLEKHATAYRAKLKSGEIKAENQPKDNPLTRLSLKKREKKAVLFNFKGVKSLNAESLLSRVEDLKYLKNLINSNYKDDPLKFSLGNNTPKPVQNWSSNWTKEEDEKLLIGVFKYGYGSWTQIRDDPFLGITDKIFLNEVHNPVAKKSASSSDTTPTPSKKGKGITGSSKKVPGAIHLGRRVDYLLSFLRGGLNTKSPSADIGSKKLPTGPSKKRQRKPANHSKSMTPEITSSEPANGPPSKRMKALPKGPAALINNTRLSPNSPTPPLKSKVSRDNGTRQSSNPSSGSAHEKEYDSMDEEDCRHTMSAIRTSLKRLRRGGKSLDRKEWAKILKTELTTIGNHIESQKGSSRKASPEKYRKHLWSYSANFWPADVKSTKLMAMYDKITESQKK
# Chain of Protein translocase subunit SecA (Escherichia coli (strain K12)) (P10408 whole entry): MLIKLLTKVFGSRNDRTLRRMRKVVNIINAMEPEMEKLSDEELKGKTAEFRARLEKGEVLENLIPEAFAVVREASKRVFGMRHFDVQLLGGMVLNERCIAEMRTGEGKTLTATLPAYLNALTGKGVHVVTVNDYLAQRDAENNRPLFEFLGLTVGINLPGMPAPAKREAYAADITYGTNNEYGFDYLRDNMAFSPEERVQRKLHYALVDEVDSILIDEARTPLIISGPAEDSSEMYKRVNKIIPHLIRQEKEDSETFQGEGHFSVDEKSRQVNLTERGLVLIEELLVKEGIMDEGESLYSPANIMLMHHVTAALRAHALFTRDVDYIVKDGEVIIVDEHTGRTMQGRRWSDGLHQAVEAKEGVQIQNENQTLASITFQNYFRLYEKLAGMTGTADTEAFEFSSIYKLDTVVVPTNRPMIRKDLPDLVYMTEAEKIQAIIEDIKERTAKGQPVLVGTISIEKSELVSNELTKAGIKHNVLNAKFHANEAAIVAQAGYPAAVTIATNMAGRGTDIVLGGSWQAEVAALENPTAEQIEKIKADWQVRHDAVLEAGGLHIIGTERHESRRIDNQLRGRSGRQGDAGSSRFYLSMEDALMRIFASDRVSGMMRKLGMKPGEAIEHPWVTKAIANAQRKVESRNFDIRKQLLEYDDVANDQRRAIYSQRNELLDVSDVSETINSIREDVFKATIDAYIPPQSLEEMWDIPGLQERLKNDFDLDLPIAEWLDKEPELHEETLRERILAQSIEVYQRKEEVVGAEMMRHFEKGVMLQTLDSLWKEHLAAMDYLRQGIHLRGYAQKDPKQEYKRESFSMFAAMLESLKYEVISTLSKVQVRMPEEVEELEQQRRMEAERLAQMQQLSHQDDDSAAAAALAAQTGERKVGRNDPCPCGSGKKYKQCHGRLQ
SMILES,Percent Effect [1] [%],Percent Effect [2] [%],Percent Effect [3] [%],Percent Effect [4] [%],Percent Effect (Trypanosoma cruzi) [%],Percent Effect [5] [%],Percent Effect [6] [%],Percent Effect (Homo sapiens) [%],Percent Effect [7] [%],Percent Effect [8] [%],Percent Effect [9] [%]
CC(C)NS(=O)(=O)c1cc(C(=O)O)cc(-c2ccccc2CN(C)C)c1,-5.51,0,-1.94,-2.62,-6.16,4.22,3,1.46,1.07,3.7,-3.44
O=C(c1ccc(-n2cccn2)nc1)N1CCCN(c2cccnn2)CC1,-2.01,0,6.8,-1.08,-6.76,1.47,13,-7.18,-0.952,0,-11.3
Cc1ccc(C2CCCCCN2Cc2cn(C)nc2C)s1 (stereo unspecified),-9.52,18.2,0.0483,-1.66,1.48,-4.52,9.92,-5.04,0,14.1,-7.58
CCn1c(C)nnc1CN(C)C1CCN(CCn2cccn2)C1 (stereo unspecified),-1.14,15.6,0.0585,-11.5,-0.686,-1.05,17.9,20.6,14.3,23.5,-17.4
COCCN(Cc1ccc(F)cc1Cl)C(=O)c1ccncc1,-1.67,-1.39,-3.11,0.447,0.486,-1.32,5.09,0.399,-1.05,0,-1.32
CN(C)C(=O)N1C[C@H]2CN(Cc3cccc(F)c3)C(=O)[C@H]2C1,-4.01,10.8,7.46,-7.24,-4.2,0.955,20.9,4.49,0,-7.69,-1.2
CC(C)COC(C)C(=O)NCc1ccc(N(C)C)cc1 (stereo unspecified),-2.38,23.4,3.83,-18.6,2.06,-2.32,23.4,5.87,5.71,30.6,-26.1
CCCn1cc(C(=O)N(C)Cc2nc(-c3ccccn3)no2)c(C)n1,-2.06,5.33,-2.74,4.11,-2.43,4.69,18.8,17,6.01,13.6,-5.18
CC(C)c1nc(CC(=O)Nc2nc(CN3CCCCCC3)cs2)cs1,-2.6,-15.6,-8.27,-10.6,13.8,-4.84,4.61,1.12,10.5,23.5,-15.2
CC(C)CCN1CC2(CCCN(C(=O)c3cscn3)C2)CCC1=O (stereo unspecified),-3.18,7.79,1.5,11.5,4.82,-66.2,8.98,-4.77,5.38,13.6,-0.298
c1csc(-c2nc(CNC3CCc4ncnn4C3)co2)c1 (stereo unspecified),-3.96,7.79,-1.01,1.84,-5.24,2.13,4.22,20.4,2.91,9.76,-4.74
